PubChem BioAssay (NCATS)
Results filed as inconclusive are left out. The source made the active and inactive calls. Unless noted, calls follow the shape of the dose curve; as a rule, active = well fitted curve in either direction with a large enough effect (not every such curve was filed as active); inconclusive = small, poorly fitted or top-dose-only effect, or another doubt; inactive = flat fitted curve, though single readings scatter.

Columns and labels:
[1] = molecular target: Lysosomal acid glucosylceramidase (Homo sapiens) (UniProt P04062); experiment: Glucocerebrosidase-p2 (AID 348; in the data active = potency below about 10 µM; also: potency is read from the fitted curve at half-maximal effect); conditions: purified GBA, blue fluorogenic substrate, 40 min
Lysosomal acid glucosylceramidase (Homo sapiens), sequence (P04062 whole entry, looked up): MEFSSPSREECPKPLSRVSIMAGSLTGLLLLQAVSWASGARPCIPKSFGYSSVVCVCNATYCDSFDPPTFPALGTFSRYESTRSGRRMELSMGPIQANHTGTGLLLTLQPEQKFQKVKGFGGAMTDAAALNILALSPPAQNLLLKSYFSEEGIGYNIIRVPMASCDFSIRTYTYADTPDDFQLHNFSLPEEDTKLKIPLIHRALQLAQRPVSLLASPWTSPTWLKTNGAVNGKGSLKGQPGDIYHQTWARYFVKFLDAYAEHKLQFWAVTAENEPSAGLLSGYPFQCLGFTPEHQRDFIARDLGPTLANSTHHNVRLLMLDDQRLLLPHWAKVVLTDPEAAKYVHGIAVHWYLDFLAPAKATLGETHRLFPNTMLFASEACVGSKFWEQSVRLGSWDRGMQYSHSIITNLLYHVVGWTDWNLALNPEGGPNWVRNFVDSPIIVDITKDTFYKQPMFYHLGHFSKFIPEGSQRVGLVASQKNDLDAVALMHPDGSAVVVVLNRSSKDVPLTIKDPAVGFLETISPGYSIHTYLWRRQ
Method in brief: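 Compounds titrated from 0.6 nM upwards against 0.2 nM enzyme in pH 5.9 citric acid/KH2PO4, taurocholate, tween-20; blue fluorogenic substrate 80 uM, 40 min room temperature, stopped and read Ex 365/Em 440 for AC50.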

[2] = AP1 Signaling Pathway (AID 357); conditions: ME-180 AP-1-bla reporter, EGF-induced, beta-lactamase ratio, 5 h; at 7.69 µM (top of the series) unless noted;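 also: ME-180 reporter cells stimulated with EGF at its EC50 level; % is scaled to controls: 0 for no effect and ±100 for the full control effect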
Method in brief: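 AP-1-bla ME-180 cells, Opti-MEM + 0.5% dialyzed FBS, plated overnight 37 °C. Cpd titration + EC50 EGF, 5 h 37 °C. CCF4 2.5 h RT; ex 405, em 460/530 ratio → %activity, AC50.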

[3] = molecular target: Cytochrome P450 1A2 (Homo sapiens) (UniProt P05177); experiment: p450-cyp1a2 (AID 410; calls by dose curve;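 also: -100% = full effect of reference inhibitor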); conditions: recombinant CYP1A2, luciferin-ME demethylation, luminescence; series mostly up to 11.4 µM
Cytochrome P450 1A2 (Homo sapiens), sequence (P05177 whole entry, looked up): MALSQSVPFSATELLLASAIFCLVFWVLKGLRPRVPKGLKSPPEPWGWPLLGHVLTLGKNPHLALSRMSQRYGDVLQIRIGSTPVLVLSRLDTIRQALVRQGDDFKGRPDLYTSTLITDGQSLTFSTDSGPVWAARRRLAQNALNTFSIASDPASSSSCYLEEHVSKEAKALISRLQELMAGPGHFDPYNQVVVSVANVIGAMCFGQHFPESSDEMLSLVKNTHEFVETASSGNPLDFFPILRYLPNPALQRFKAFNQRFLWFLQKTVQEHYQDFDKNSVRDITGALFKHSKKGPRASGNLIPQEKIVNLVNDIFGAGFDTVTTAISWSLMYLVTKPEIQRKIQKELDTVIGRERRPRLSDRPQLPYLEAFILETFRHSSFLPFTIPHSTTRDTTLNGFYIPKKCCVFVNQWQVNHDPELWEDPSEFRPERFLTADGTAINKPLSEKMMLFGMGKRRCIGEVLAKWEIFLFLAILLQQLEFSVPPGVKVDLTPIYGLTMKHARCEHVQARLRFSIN
Method in brief: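 20nM CYP1A2 with 100uM Luciferin-ME (at Km) in 100mM KPO4; compound preincubated 10 min, NADPH regeneration added, 60 min at room temperature. Luciferin quantified by luminescence after detection reagent; normalized to 57 uM furafylline.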

[4] = NFAT Signaling Pathway (AID 444); conditions: Jurkat NFAT-bla M1, carbachol, beta-lactamase ratio, 5 h; at 7.69 µM (top of the series) unless noted;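 also: carbachol stimulus at about its EC50 of 1 µM final; % is scaled to controls: 0 for no effect and ±100 for the full control effect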
Method in brief: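 Read-out: CCF4 FRET ratio (460 nm/530 nm) after 1 h RT dye loading, used for %activity and AC50 from titration series. Cells: Jurkat NFAT-β-lactamase/M1 line, treated with compound plus 1 uM carbachol for 5 h, 37 °C.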

[5] = Stat Signaling Pathway (AID 446); conditions: ME-180 SIE beta-lactamase reporter, IL-6 stimulated, 5 h; at 7.69 µM (top of the series) unless noted;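 also: ME-180 cervical cancer cells given 40 pM IL-6 alongside compound; SIE-controlled beta-lactamase reporter measured as 460/530 nm FRET emission ratio; % is scaled to controls: 0 for no effect and ±100 for the full control effect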
Method in brief: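 ME-180 cells carrying a SIE-driven beta-lactamase reporter are stimulated with 40 pM IL-6 for 5 h at 37C in the presence of compound. The 460/530 nm FRET substrate ratio is read after 2.5 h at RT. Data are normalised to 300 pM IL-6 and to 125 nM JAK inhibitor controls.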

[6] = molecular target: Mitogen-activated protein kinase 10 (Mus musculus) (UniProt Q61831); experiment: JNK3 AlphaScreen Assay (AID 530); conditions: JNK3 lysate, c-Jun phosphorylation; series mostly up to 11.4 µM;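 also: kinase came from lysate of stimulated human HepG2 cells; signal reports phosphorylation of biotinylated GST-cJun 1-79 at Ser73 with 10 µM ATP; % is scaled to controls: 0 for no effect and ±100 for the full control effect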
Method in brief: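 Compound titrations were preincubated 15 minutes at room temperature with substrate, antibody and pre-activated JNK3-containing HepG2 lysate. Reactions were started with 10 uM ATP and stopped with EDTA-containing bead buffer for AlphaScreen detection.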

[7] = molecular target: 3',5'-cyclic-AMP phosphodiesterase 4B (Homo sapiens) (UniProt Q07343); experiment: qHTS Assay for Inhibitors of PDE-IV (AID 607; active = well fitted activation curve with a large enough effect in the main read-out, with a control signal flat, not every such curve was filed as active; also: % of control where 0% means no effect); conditions: HEK293 ACTOne CNG channel cells, membrane potential fluorescence; series mostly up to 22.9 µM
3',5'-cyclic-AMP phosphodiesterase 4B (Homo sapiens), sequence (Q07343 whole entry, looked up): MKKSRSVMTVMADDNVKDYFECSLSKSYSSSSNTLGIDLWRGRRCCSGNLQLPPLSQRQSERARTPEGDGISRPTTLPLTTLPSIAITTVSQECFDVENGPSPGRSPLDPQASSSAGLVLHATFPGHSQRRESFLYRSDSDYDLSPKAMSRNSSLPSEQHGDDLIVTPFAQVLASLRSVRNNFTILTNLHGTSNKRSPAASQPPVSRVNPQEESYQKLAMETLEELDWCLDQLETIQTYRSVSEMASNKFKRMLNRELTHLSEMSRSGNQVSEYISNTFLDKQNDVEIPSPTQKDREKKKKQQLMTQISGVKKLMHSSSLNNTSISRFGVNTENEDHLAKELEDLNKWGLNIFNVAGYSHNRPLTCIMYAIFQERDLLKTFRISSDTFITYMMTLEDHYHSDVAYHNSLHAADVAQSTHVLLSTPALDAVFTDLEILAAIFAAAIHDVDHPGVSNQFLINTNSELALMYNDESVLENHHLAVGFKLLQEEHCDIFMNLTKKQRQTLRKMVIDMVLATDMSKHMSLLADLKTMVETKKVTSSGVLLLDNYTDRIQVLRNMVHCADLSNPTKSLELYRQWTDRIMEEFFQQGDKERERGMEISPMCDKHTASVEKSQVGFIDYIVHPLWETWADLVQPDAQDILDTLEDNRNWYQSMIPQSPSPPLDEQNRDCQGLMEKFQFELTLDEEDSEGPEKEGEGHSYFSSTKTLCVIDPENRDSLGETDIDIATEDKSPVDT
Method in brief: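 HEK293 ACTOne cells with CNG channel (1000/well), endogenous PDE4; membrane potential dye, compounds up to 22.9 uM final. Fluorescence Ex 535/Em 590; RO 20-1724 (100 uM final) as reference.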

[8] = qHTS profiling for inhibitors of Plasmodium falciparum proliferation (AID 504749; active = well fitted inhibition curve with a large enough effect; also: nearly all actives have a fitted effect of over 60% in size; also: potency is read from the fitted curve at half-maximal effect;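 as to activity, negative = inhibition: 0% = DMSO vehicle and full inhibition = artemisinin control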); conditions: P. falciparum in erythrocytes, SYBR Green DNA, 72 h; at 28.7 µM (top of the series); parasite line B
Method in brief: (§1)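 Infected RBCs, 0.3% parasitemia/2.5% Hct final; cpd 72 h, 37 C, 5% CO2; lysis buffer with saponin/triton/SYBR Green I, o/n RT dark; FI 485/535; norm. to artemisinin (0.29 uM) and DMSO.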

CP192 = experiment: as above; conditions: P. falciparum in erythrocytes, SYBR Green DNA, 72 h; series mostly up to 28.7 µM
Method in brief: as §1

CP194 = experiment: as above; conditions: P. falciparum in erythrocytes, SYBR Green DNA, 72 h; series mostly up to 28.7 µM
Method in brief: as §1

CP203 = experiment: as above; conditions: P. falciparum in erythrocytes, SYBR Green DNA, 72 h; series mostly up to 28.7 µM
Method in brief: as §1

W2 = experiment: as above; conditions: P. falciparum in erythrocytes, SYBR Green DNA, 72 h; series mostly up to 28.7 µM
Method in brief: as §1

[9] = molecular target: Glucocorticoid receptor (Homo sapiens) (UniProt P04150); experiment: GR-GFP Redistribution (AID 450;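 active = compounds whose dose series gives a full or clear partial fitted curve of increased nuclear translocation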; also: potency is read from the fitted curve at half-maximal effect); conditions: U2OS GR-GFP nuclear translocation, laser cytometry, 2 h
Glucocorticoid receptor (Homo sapiens), sequence (P04150 whole entry, looked up, the tested form may be a part): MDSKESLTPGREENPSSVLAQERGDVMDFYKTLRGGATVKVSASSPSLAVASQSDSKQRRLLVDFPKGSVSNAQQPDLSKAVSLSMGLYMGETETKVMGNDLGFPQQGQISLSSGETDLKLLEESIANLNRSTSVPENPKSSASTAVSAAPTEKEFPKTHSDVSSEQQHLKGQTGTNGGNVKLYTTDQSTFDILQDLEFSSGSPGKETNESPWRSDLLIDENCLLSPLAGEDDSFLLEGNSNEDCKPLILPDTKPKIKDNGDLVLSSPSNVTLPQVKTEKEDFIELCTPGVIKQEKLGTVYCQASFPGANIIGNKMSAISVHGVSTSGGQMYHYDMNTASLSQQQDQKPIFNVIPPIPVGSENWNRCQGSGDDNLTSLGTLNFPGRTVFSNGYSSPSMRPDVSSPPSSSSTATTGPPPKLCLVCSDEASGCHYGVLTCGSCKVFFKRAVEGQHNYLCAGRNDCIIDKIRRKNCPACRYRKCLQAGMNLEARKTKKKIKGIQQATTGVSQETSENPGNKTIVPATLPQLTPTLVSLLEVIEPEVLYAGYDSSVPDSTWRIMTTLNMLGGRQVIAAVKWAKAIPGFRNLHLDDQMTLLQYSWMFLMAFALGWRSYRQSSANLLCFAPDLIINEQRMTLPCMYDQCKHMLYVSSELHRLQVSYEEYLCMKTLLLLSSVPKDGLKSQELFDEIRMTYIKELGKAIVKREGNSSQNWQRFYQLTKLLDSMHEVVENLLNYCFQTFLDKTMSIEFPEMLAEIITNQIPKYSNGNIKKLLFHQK

[10] = molecular target: Glucocorticoid receptor (Homo sapiens) (UniProt P04150); experiment: GR-EFC Redistribution (AID 451; calls by dose curve; also: potency is read from the fitted curve at half-maximal effect); conditions: CHO-K1 GR-EFC translocation, beta-gal luminescence, 2 h
Method in brief: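 Translocation of GR-ED fusion to nuclear EA restores b-gal, read by luminescence after 1 h room-temperature detection. Engineered CHO-K1 biosensor cells, 1,000/well, exposed 2 h at 37 C to titrations up to 46 uM final.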

O=C(O)[C@@H](O)[C@@H](O)[C@H](O)[C@H](O)CO
active: Potency (W2) 4.78 µM
inactive: Potency [1] > 11.4 µM | activity change, negative = inhibition [2] -1.8% | activity change, negative = inhibition [3] -5.5% [at 2.29 µM] | activity change, negative = inhibition [4] 5.42% | activity, negative = inhibition [5] -3.53% | Potency [6] | Potency [7] | activity, negative = inhibition [8] -24% | Potency (CP192) | Potency (CP194) | Potency (CP203)

CC(C)CSC[C@@H]1O[C@H](n2cnc3c(N)nccc32)[C@H](O)[C@@H]1O
inactive: Potency [1] > 11.4 µM | activity change, negative = inhibition [2] 4.75% | Potency [3] | activity change, negative = inhibition [4] 12.1% | Potency [9] > 46 µM | Potency [10] > 9.22 µM | Potency [6] | Potency [7]

COC(=O)N1CCC2(CCCN(Cc3cc(C(F)(F)F)cc(C(F)(F)F)c3)C2)CC1
inactive: Potency [1] > 11.4 µM | activity change, negative = inhibition [2] 12% | Potency [3] | activity change, negative = inhibition [4] 0.959% | activity, negative = inhibition [5] -1.27% | Potency [10] > 46 µM | Potency [6] | Potency [7]

c1ccc([C@H](c2cccc3c2ccc2ccccc23)[C@H](c2ccccc2)c2cccc3c2ccc2ccccc23)cc1
inactive: Potency [1] > 11.4 µM | activity change, negative = inhibition [2] 15.9% | Potency [3] | activity change, negative = inhibition [4] -0.573% | Potency [9] > 46 µM | Potency [10] > 9.22 µM | Potency [6] | Potency [7]

CC(=O)N[C@@H]1CONC1=O
inactive: Potency [1] > 11.4 µM | activity change, negative = inhibition [2] 10.9% | Potency [3] | activity change, negative = inhibition [4] 5.02% | Potency [9] > 46 µM | Potency [10] > 9.22 µM | Potency [6] | Potency [7]

Cc1ccc(S(=O)(=O)NC(=O)Nc2ncn[nH]2)cc1
inactive: Potency [1] > 11.4 µM | activity change, negative = inhibition [2] 3.19% | activity change, negative = inhibition [3] -21.5% [at 2.29 µM] | activity change, negative = inhibition [4] 13% | Potency [9] > 46 µM | Potency [10] > 9.22 µM | Potency [6] | Potency [7]

C[C@H]1C[C@H]2[C@H]3CCC4=CC(=O)C=C[C@@]4(C)[C@]3(F)[C@H](O)C[C@]2(C)[C@@]1(O)C(=O)COP(=O)(O)O
inactive: Potency [1] > 11.4 µM | activity change, negative = inhibition [2] -4.3% | Potency [3] | activity change, negative = inhibition [4] 15.9% | activity, negative = inhibition [5] -7.89% | Potency [6] | Potency [7]
